{
  "source": "the supplement of paper PMC7530171",
  "note": "± gives the standard deviation.",
  "data": [
    {"system": "THP-1 macrophages infected with Mycobacterium tuberculosis H37Rv", "experiment": "intracellular M.tb growth inhibition relative to DMSO (0) and 4 uM bedaquiline (100); higher = stronger inhibition of intracellular bacterial growth", "settings": "10 µM; 4 days", "procedure": "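OICR kinase inhibitor library screened in duplicate at 10 uM against THP-1 macrophages (PMA-differentiated) infected with M. tuberculosis H37Rv-pTEC27 (tdTomato RFP), 4 days at 37 C. Rows with complete host cell loss (placeholder inhibition 0, cell loss 100) were removed.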", "units": {"intracellular M.tb growth inhibition": "%"}, "values": [
      {"molecule": "O=C(O)c1ccc2c(c1)nc(Nc1cccc(Cl)c1)c1ccncc12", "intracellular M.tb growth inhibition": "-112 ± 130"},
      {"molecule": "O=c1cc(N2CCOCC2)oc2c1ccc1ccccc12", "intracellular M.tb growth inhibition": "19.8 ± 4.3"},
      {"molecule": "O=C(O)c1ccc2c3c1cccc3c(=O)n1c3ccccc3nc21", "note": "[STO-609 acetic acid]", "intracellular M.tb growth inhibition": "-29.1 ± 36"},
      {"molecule": "COc1cc(Nc2c(C#N)cnc3cc(OCCCN4CCN(C)CC4)c(OC)cc23)c(Cl)cc1Cl", "note": "[Bosutinib]", "intracellular M.tb growth inhibition": "109 ± 1.8"},
      {"molecule": "CN1CCC(COc2cnc(-c3cccc(Cn4nc(-c5cccc(C#N)c5)ccc4=O)c3)nc2)CC1", "intracellular M.tb growth inhibition": "48.3 ± 68"},
      {"molecule": "CN(C)c1ccc(/C=C2/C(=O)Nc3ccccc32)cc1", "intracellular M.tb growth inhibition": "5.91 ± 3.3"},
      {"molecule": "CC#CC(=O)Nc1cc2c(Nc3ccc(F)c(Cl)c3)ncnc2cn1", "intracellular M.tb growth inhibition": "-68.3 ± 97"},
      {"molecule": "COc1cc2ncnc(Nc3ccc(O)cc3)c2cc1OC", "note": "[Janex-1]", "intracellular M.tb growth inhibition": "-138 ± 210"},
      {"molecule": "O=C1NCc2c1c1c3ccccc3[nH]c1c1[nH]c3ccccc3c21", "intracellular M.tb growth inhibition": "37.2 ± 30"},
      {"molecule": "Nc1nccc(-c2ccc3noc(-c4ccc(Cl)cc4)c3c2)n1", "note": "[PIM 1 Inhibitor 2]", "intracellular M.tb growth inhibition": "20.6 ± 8.4"}
    ]}
  ]
}
